The record followed here is PubChem BioAssay AID1347426 (Functional Genomics Laboratory (NCATS/FGL), 2020).

The whole screen tested about 31,000 sequences, of which about 1,400 (4.5%) were called active. This excerpt belongs to a sample that is enriched for actives. Unmarked numbers belong to inactive results.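 The calls were made as follows: active = median seed-adjusted z-score above 1 or below -1; inactive = the rest.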

The assay in a line: Novel Modifiers of Survival Motor Neuron (SMN) Protein: Gene Identification via Genome-wide siRNA Screen.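 Also: luminescence tracks full-length SMN protein made from the SMN2 reporter.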 Conditions: HEK293T SMN2-luciferase reporter, siRNA knockdown, 72 h; actives lie on both sides. In outline: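 HEK293T cells stably expressing an SMN2 splicing/cDNA-luciferase reporter were reverse-transfected with a druggable-genome siRNA library and read by luminescence at 72 hours; hits defined by MAD score above 1.0 or below -1.0.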
(In general: A reporter such as luciferase makes a cellular process visible.)
With GCCUUAGUGUGCCUCCCAATT against APLN, the median seed-adjusted z-score was 0.0181.
Then CCAUCGCCUUGAAGGAGAATT against RNF31, with -0.687.
Turning to CAUUCCCUGUUGUAAUCAATT against MDH1, the median seed-adjusted z-score is -0.154.
The result for GUGCUAAAGAUCAUUGAUATT against TRIM32 reads 0.109; that for GGAAGUACAUGAACGCAGUTT against EFTUD1, -1.39 (active).
As for GCAUACGCAGGAUCCUGGATT against KRT34, the median seed-adjusted z-score was 0.124.
The result for GACCUUCCUAGUUUCCUGATT against GIPC1 reads 0; that for GCCCUGCAUUUGCGAUGAATT against ZNF169, 0.
Then GGAACAGGCUAUCAGAACATT against TTC8, with 0; and GAGACAAGCUUCAACCACATT against SERPINA5, with -1.01 (active); and GAAAUAAGGUUUUUGCAAATT against CCL25, with 0.0698.
Then GCAGGACCUUUUAGCAUCUTT against LYL1, with -0.118.
Regarding GAGGUACGCUGGUUCUACATT against DDHD1, the median seed-adjusted z-score is 0.
The result for GUACAGGGAGCAGAUCAAATT against HRAS reads -0.85; that for CUGUUGGUAUUGUCCACAATT against MAL, 0.0733; that for GCCUGUAAGUUAUUAAAGATT against ARL4D, -0.523.
GCAACAUCGUGUUCUUGAATT against GAL3ST1: the median seed-adjusted z-score is 0.263.
The result for CGAGUGGACCUACGAGGAATT against ARID3C reads -1.32 (active); that for CCAUCUCCCUUGUGCUGCATT against NINJ1, -0.061.
Then GCAUAAGAGGGAAUUCACATT against TAGLN, with 0.0485.
Then CGGCAGACACUGAACAUCATT against SLC6A18, with 0.148; and GAAGAUUGCUCAGCGAUUATT against PRPF3, with -0.289.
For GGCAAAAUCUGGACACCAUTT against TFAP4, the median seed-adjusted z-score is -0.0515.
Then CAAACUCUACAUCACCUUUTT against GPR32, with -1.2 (active).
The result for AAAAAUCGCUGGACAUGUATT against DNASE2B reads 0.86; that for UGGUCUCAAUGACAGUAGATT against SNRPB, -3.17 (active); that for UAAUAAAGCGGAUUCUAGATT against THAP7, -0.0317.
Then AAGUCUCAUUCGUGGUUGATT against ST6GALNAC6, with 0.367; and CCGUCAAGGUGUAUUUUGATT against PPIB, with 0.038; and AGUUCACCCUCGUACUCUATT against FURIN, with 0.0975.
Regarding GGAAGGAAUUCAACCGGAUTT against ZNF366, the median seed-adjusted z-score was 0.585.
The result for CCUUUACUACGUGUGCACATT against POLR2I reads -3.27 (active).
Then CGAAUGCAUCAGAUCAACATT against UBA2, with 0.694.
Then CCACUAGUGAAACAACCAATT against PCLO, with -0.734; and CCUGGACGAGUUUAUAAUATT against AP1S3, with 0.153.
In the case of CUUCAGUGCUGAUCAGGUATT against NDUFA2, the median seed-adjusted z-score was -0.694.
The result for GGUUCUUGGGUGAAGGACATT against CHGB reads -1.29 (active); that for CAGUUUGCUCUAUCAGUAATT against PSTPIP2, 0.0136; that for GCUUGAGUAUAGAUAAAGATT against PAM, 0.
The result for GAAGGAAGAUGGUAAGGGATT against IL6ST reads -0.518.
The result for GAAUAUGAAACAUUCGAUATT against GLRX3 reads 0.0784.
As for GACUUACUUAGAUAUGAGATT against ZNF568, the median seed-adjusted z-score was 0.501.
On to AGGGCUUCUUGAAUCUCUATT against GSTO2, for which the median seed-adjusted z-score is 0.142.
The result for GUACCUAAGUUGGAGCUGATT against TRPT1 reads -0.671.
Then GCAUGGUAUUGGAAUAACUTT against CHEK1, with -5.1 (active).
In the case of UGAUAUCGGCUACGUCAAATT against NAGK, the median seed-adjusted z-score is 0.446.
Then GGACCAUCGGGAUCAUCAATT against P2RX3, with -0.44; and GCAGGUCAGUUAUCAGACUTT against SLC17A1, with -0.271.
Then GCCUGGAACUCGUUAGCAATT against TRMT11, with -0.707; and GAGUGAUAUGGAUAGUGAATT against TTC18, with -1.15 (active); and GCUAUAUCAGGAUGAGAUATT against ATG5, with -0.0597.
Then GCCUCUAAGUCUCGAGGAATT against TRPM3, with -0.633; and GACUGUCUUUGAAAAGAGATT against HESX1, with 0.3.
In the case of GCGCGUUGGUACAAUGGAATT against GOT1, the median seed-adjusted z-score is 0.0103.
Consider CCUUAUCGCUAGAUGUCAATT against GRM3, for which the median seed-adjusted z-score is -0.401.
Then AGCAAAGUGUUCUACCUGATT against YWHAG, with 1.98 (active); and CUACUUAAGUGUGAUAAUATT against OCLN, with 0.232; and GGCGAAGAGGGAUCAAGUATT against ZNF24, with 0.388.
Then GAAGUAUGAAGAAGAAGUATT against KRT83, with 1.15 (active).
The result for GACUCUGAAUGCUUGCUGUTT against MMS19 reads 0.0142; that for GGGAUUAUCUUGCUUCCAATT against LPCAT2, 0.
On to CCGAAUGAGUUUGAACAUATT against ZNF48, for which the median seed-adjusted z-score was -0.116.
With GCAACAUGCAGAUAGGUUATT against PHF14, the median seed-adjusted z-score is 0.354.
The result for GCUCUACGCAAGGAGAUCATT against BATF reads -0.0501; that for GCUUCGAGGAGGGCAAGAATT against PRSS27, 1.03 (active); that for GGUUCUGCUUUAUUACCUUTT against HNRNPD, 0.504.
The result for CAAUGUUUACUACAAUGAATT against TUBB2B reads 0.935; that for GAGACAAAUUUGGGCCUUATT against HSF4, 0.926.
CAGACAAAUUUUAACCACATT against SLC17A8: the median seed-adjusted z-score was -0.332.
Then GCUCAAUUGUCGAUCUUUATT against ERO1LB, with 0.565; and GUAAUGUUCUUAAACGAAUTT against PPP2R5C, with 1.14 (active).
Regarding GACGAGACCUCUUCUCUCATT against ART1, the median seed-adjusted z-score is 0.0033.
The result for CCCUUCGCGUUGUUGCUCATT against DHRS1 reads 0; that for CAUCAACGAAGGAAAUAUATT against CD27, 0.5; that for GGUUGACAGUGUGCCUAAATT against NRIP1, 0.789.
Then CUGAUGCUCUGUAUCCCAATT against TNRC4, with 0.801; and GCAGCAAACUGACGGAGAATT against PCTK3, with 0; and GGAUCUAUCUUAACGACCATT against GAN, with -1.07 (active).
The result for GGAGUGAAGACUUCGAGAATT against KCNN2 reads -0.0251.
Regarding GAGUUUAAUCUGAUUGAUATT against MOBKL1B, the median seed-adjusted z-score was 0.31.
The result for CAUCCAGUCUGUAUACGAATT against ACLY reads 0.478; that for GGCUUGCUGUAAUUACCCATT against ABCB1, -0.384; that for CCAGCAUCCCUAGCUCAGATT against SYVN1, -1.41 (active).
The result for GAAAGUGCUCGGUGCCUUUTT against HBB reads -0.151; that for GAAACAGUGCUAGAUAAAATT against SULT1C2, 0; that for ACACUCUUGUGGUCAAGAATT against HNRNPC, -2.15 (active).
As to UGAGCAUGACUGAUUCCAATT against SFTPD, the median seed-adjusted z-score was 0.289.
The result for GAUGGAUUCUUGUUCCGUUTT against KCTD16 reads 0.00219; that for GUACCCUGGAGGAAAGCGATT against GNRH2, 1.13 (active).
As for GGAUGCGUUGAAUAAGUUUTT against MGAT4A, the median seed-adjusted z-score is 0.134.
The result for CAUCUACUGUCAUUAACCATT against ITIH5 reads -0.289; that for UGAUUGCACGAACAGCAAATT against MED21, -1.3 (active); that for GGACUACAAAGGUUCUCGATT against CDH18, 0.21.
On to GGGUUGGUUUGGGCCUGAATT against SOX12, for which the median seed-adjusted z-score was 0.478.
The result for GCAUCCUUACAGCACUGCATT against XRCC3 reads 0.332; that for GUACAAGAGAUAAUGCAAATT against TFPI, -0.0076.
Then GACUUGAGCUAAAUGGUCATT against SIAH1, with 1.5 (active).
Then GUAUCUCAACAUCAAACUATT against LSM2, with -1.48 (active); and GGAUCGCACUCAUGUGGAATT against A4GALT, with -0.286; and GAUCAUUGAGAACACGUAUTT against RNF121, with -0.53.
Take CUCCUAAAGUGCAUCGCAATT against GUF1: the median seed-adjusted z-score is 0.119.
Then CCUGAAAUCAUAGAGUUAATT against KCNMA1, with 0; and CCUCAGAUCUACCCACAGATT against CSF2RB, with -0.454.
Regarding GGCUUAUUGGAGCUCUUAATT against CSE1L, the median seed-adjusted z-score is 0.425.
Then GAGACAACAUGAAUGACAATT against CHGB, with -1.29 (active); and CAUCCAUUUGUCUUGCAAATT against GTF2F2, with -1.14 (active); and GCAUGUCCAAUGUUCCAUATT against ACAT1, with -0.848.
The result for AUACUACGUUGAUUACAAATT against LRRTM1 reads -0.528; that for CGAUCACUUCCUACAGUCUTT against RGR, 0.217.
